RGS12 GoLoco inh – inhibitors of human Gai1-RGS12 GoLoco interaction (red fluorophore). P63096. Gai1:RGS12 GoLoco peptide FP, rhodamine, 10 min. Potency, µM (series often up to 61.6 µM), for inactives: top-dose activity, negative = inhibition, actives largely listed as inhibitors. 230,000 compounds, 0.44% hits; active means well fitted inhibition curve with a large enough effect, not every such curve was filed as active; inactive means no such curve, though single readings can be large or run the other way; further: potency means the concentration at half of the fitted maximal effect; on the % scale 0 is the no-effect control and ±100 the full control effect; nearly all actives have a fitted effect of over 30% in size
Target sequence (P63096 whole entry, looked up): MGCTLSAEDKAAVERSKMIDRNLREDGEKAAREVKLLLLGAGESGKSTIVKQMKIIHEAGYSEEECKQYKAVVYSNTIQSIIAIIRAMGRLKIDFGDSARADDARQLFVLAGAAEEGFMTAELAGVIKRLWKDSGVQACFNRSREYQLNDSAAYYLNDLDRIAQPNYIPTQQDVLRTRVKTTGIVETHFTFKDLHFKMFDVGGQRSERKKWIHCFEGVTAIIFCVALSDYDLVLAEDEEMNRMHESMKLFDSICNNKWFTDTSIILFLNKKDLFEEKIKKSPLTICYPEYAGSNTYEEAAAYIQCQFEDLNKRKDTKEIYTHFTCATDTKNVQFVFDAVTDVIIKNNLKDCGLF
ALDH1A1 block – inhibitors of human aldehyde dehydrogenase 1A1; 220,000 compounds, 7.3% hits; Purified ALDH1A1, NADH fluorescence, propionaldehyde substrate; AID 1030; Potency, µM (series often up to 75.3 µM), without a hit: at the highest dose activity, negative = inhibition, actives largely listed as inhibitors; P00352; active means well fitted inhibition curve with a large enough effect, not every such curve was filed as active; inconclusive means small, poorly fitted or top-dose-only effect, or another doubt; inactive means no such curve, though single readings can be large or run the other way;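 further: potency means the concentration at half of the fitted maximal effect; plate controls were no enzyme wells and a reference inhibitor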
HPGD inh – inhibitors of human 15-hydroxyprostaglandin dehydrogenase (HPGD); purified HPGD, NADH fluorescence kinetic, PGE2 substrate; 150,000 compounds, 4.3% hits; Potency, µM, without a hit: at the highest dose activity change, negative = inhibition, most hits filed as inhibitors; P15428; AID 894; active means well fitted inhibition curve with a large enough effect, not every such curve was filed as active; inconclusive means small, poorly fitted or top-dose-only effect, or another doubt; inactive means no such curve, though single readings can be large or run the other way; further: potency means the concentration at half of the fitted maximal effect; on the % scale 0 is the no-effect control and ±100 the full control effect
Target sequence (P15428 whole entry, looked up): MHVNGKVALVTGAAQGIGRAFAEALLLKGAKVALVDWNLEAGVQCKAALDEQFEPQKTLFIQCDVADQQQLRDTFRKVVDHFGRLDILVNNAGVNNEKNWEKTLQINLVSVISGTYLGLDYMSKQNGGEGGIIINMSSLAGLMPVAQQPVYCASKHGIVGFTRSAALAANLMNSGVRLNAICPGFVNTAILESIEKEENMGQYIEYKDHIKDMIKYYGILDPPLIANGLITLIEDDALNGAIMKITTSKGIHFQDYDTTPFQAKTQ
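NADH formation kinetics: reaction with 30 uM PGE2 and 1 mM NAD+ (final), 20 nM enzyme, Tris-HCl pH 8 with Tween 20, after 15 min compound preincubation at room temperature. Fluorescence change, last versus first of five reads.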
PNC assembly inh – perinucleolar compartment assembly inhibition; activity change (PNC), negative = inhibition, % at 10 µM; 140,000 compounds, 3.1% hits; AID 2417; PC3M PTB-GFP, PNC prevalence imaging, 16 h; hits give low values;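 active means readout at or below -70, meaning at least 70% loss of cells showing the perinucleolar compartment, a nuclear body marking cancer cells; inconclusive means readout between -30 and a set limit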;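 further: plate controls were DMSO wells for no effect and camptothecin positive control wells for full effect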
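Compounds are pinned in duplicate onto adhered PC3M cells stably expressing GFP-tagged PTB and incubated 16 h at 37 C. Cells are then fixed, nuclei stained with Hoechst, and PNC-positive cells counted.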
HTT cytoprotect – Huntington cell model cytoprotection by ATP luminescence; PC12 HTT-Q103 induced, cytoprotection, ATP luminescence, 40 h; 230,000 compounds, 0.14% hits; Potency, µM (series often up to 56.4 µM), without a hit: cytoprotection (ATP increase), actives largely listed as activators; AID 1471; further: potency means the concentration at half of the fitted maximal effect; % of control where 0% means no effect; nearly all actives have a fitted effect of over 45% in size
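Stable PC12 Q103-GFP cells in serum-supplemented, phenol red-free DMEM; induction by tebufenozide at 100 nM final; compound dose series; cell viability quantified luminescently from ATP.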
HTT aggregate – mutant huntingtin aggregation inhibition; 220,000 compounds, 1.1% hits; Potency, µM (titrated, usually from 46.1 µM), inactives show top-dose activity change, negative = inhibition, usual class: inhibitors; PC12 HttQ103-GFP aggregates, Acumen cytometry, 40 h; further: potency means the concentration at half of the fitted maximal effect; on the % scale 0 is the no-effect control and ±100 the full control effect; nearly all actives have a fitted effect of over 60% in size
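Steps: seed 1500 PC12 HTTQ103-GFP cells/well; add tebufenozide, 100 nM final; add compound titration; add ATPLite reagent; quantify GFP aggregates by laser scanning cytometry.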
Active calls of the source: *; ? = inconclusive; / = no result shown; [ ] = another dose, or the depositor's remark. A selection: hits, their analogues and other compounds. The true share with any hit is near 11%. Unless noted, the call rests on the fitted dose curve; in most records, active means well fitted curve in the direction sought with a large enough effect; inconclusive means small, poorly fitted or top-dose-only effect, or another doubt; inactive means no such curve, though single readings can be large; an effect the other way counts as inactive or inconclusive.

SMILES	RGS12 GoLoco inh	ALDH1A1 block	HPGD inh	PNC assembly inh	HTT cytoprotect	HTT aggregate
COc1ccc(Oc2ccc(N/C=C/C(=O)C(C)(C)C)cc2)cc1	3%	?	/	/	/	-13%
CCC1CCc2c(sc(NC(=O)C3CC=CCC3C(=O)O)c2C#N)C1 (centres undefined)	15%	1.8µM*	32µM*	8	/	-14%
COc1cc(-c2cccc([C@H]3[C@@H]4C=CC[C@@H](C)[C@@H]4C(=O)N3Cc3ccccc3)c2)cc(OC)c1OC	17%	?	-9%	/	/	/
CCCCC[C@H](O)/C=C/[C@H]1C=CC(=O)[C@@H]1CCCCCCC(=O)O	4%	1%	-7%	/	-20%	/
Cc1ccc(/C=C(/C#N)C(=O)NC(=O)Oc2ccccc2)cc1	5%	4%	-17%	-101*	16%	-16%
FC(F)(F)c1cc(-c2ccco2)nc(-n2cnc3ccccc32)n1	8%	3%	?	34	-7%	7%
CCOc1ccc(Br)cc1C(=O)Nc1ccc(C(=O)NCC(C)C)cc1	-8%	-2%	2µM*	15	/	26%
O=C(CSc1ncnc2c1cnn2CCO)Nc1cccc(C(F)(F)F)c1	0%	3%	0%	55	/	-5%
S=c1nc(-c2ccccc2)c(-c2ccccc2)n[nH]1	4%	0.32µM*	/	/	-11%[10 µM]	-2%[9.22 µM]
CC(C(=O)NC1C(=O)N2C(C(=O)O)=C(CSc3nnnn3C)CSC12)n1cc(Br)cn1 (centres undefined)	-11%	15µM*	/	/	-20%	33%
Nc1ccc(N(c2ccccc2)c2ccc(N)cc2)cc1	16%	8.9µM*	-4%	48	20%	9%
CC(Oc1ccc(Cl)cc1)c1ccnc(N)n1 (centres undefined)	9%	1%	/	/	-26%	4%[9.22 µM]
O=C(N/N=C/c1c(Cl)cccc1Cl)c1n[nH]c2c1CCCC2	7%	-3%	4µM*	-2	-24%[10 µM]	13%
Cc1nnc(SCC(=O)NCc2ccccc2)[nH]c1=O	1%	1%	-3%	-25	3%	24%
COc1cc(Br)cc2cc(C(=O)N3CCN(C(=O)c4ccco4)CC3)c(=O)oc12	-1%	?	-19%	4	9%[10 µM]	-13%
COCCOC(=O)c1[nH]c2c(c1C)C(=O)CC(c1ccccc1)C2 (centres undefined)	-2%	-9%	-14%	-100*	-71%[10 µM]	?
NC(N)=N/N=C\c1ccc(C2CCNCC2)cc1	3%[14.2 µM]	-3%[13.5 µM]	-2%	/	-3%[10 µM]	/
COc1ccc(Cc2nnc3c4cnn(C)c4ncn23)cc1	4%	2%	-8%	-86*	-15%	3%
Cc1ccc2c(c1)C=CC(C#N)N2C(=O)c1ccccc1 (centres undefined)	9%	-17%	2%	-88*	-10%[0.074 µM]	25%
S=C1NNC2(NN1)C1CC3CC(C1)CC2C3	-5%	-6%	-16%	-100*	1%[10 µM]	18%
CC(C)(C)OC(=O)C(Cc1ccc(OC(C)(C)C)cc1)NC(=O)CNC(=O)OCc1ccccc1 (centres undefined)	8%	?	-6%	-10	-1%[10 µM]	14%
COc1ccc(CNC(=O)c2ccc(C(C)(C)C)cc2)cc1	-8%	9%	/	/	15%[10 µM]	39%[9.22 µM]
COc1ccccc1OCC(=O)NC1CCCCCC1	1%	?	10µM*	25	-3%	-1%
Nc1ccc(C(=O)Nc2ccco2)cc1	-23%	1%	-9%	-100*	-10%[10 µM]	3%
Cc1cc(OC(C)C)c2c(-c3ccccc3)cc(=O)oc2c1	-3%	?	?	0	-8%	-18%
SMILES	RGS12 GoLoco inh	ALDH1A1 block	HPGD inh	PNC assembly inh	HTT cytoprotect	HTT aggregate
CCc1cc(=O)oc2cc(C)c(CN3CCCC(C)C3)c(O)c12 (centres undefined)	40%	?	-8%	30	4%	2%
CCN(CC)S(=O)(=O)c1cccc(NC(=O)/C=C/c2ccc([N+](=O)[O-])cc2)c1	-24%	3%	-4%	-26	-8%[10 µM]	-3%
COc1ccc(-c2nn(-c3ccccc3)cc2/C=N/NC(=O)c2ccc3c(c2)OCO3)cc1	6%	?	?	-24	9%	?
CCn1c(C)cc(/C=C2\NC(=O)N(CC(=O)Nc3ccc(F)cc3)C2=O)c1C	-8%	6%	/	/	-36%	7%
CC(C)C[C@@H](NC(=O)[C@H](Cc1ccccc1)NC(=O)c1cnccn1)B(O)O	/	/	/	/	-79%	-15%
COc1ccc(Cl)cc1NC(=S)NN1CCOCC1	4%	7%	/	/	4%[10 µM]	-3%
CN1CCN(c2ncc3nc(-c4ccc(F)cc4)c(=O)n(C4CC4)c3n2)CC1	-15%	?	/	/	-48%	/
COc1ccc(CNC(=O)c2cnc(C)cn2)c(OC)c1	-2%	?	-6%	5	-24%[10 µM]	3%
CCOc1ccc(OCc2ccc(C(=O)N3CCCC3)o2)cc1	-8%	28µM*	?	26	5%[10 µM]	-29%
O=C(NNC(=S)Nc1ccc(Br)cc1)c1ccc(N2CCOCC2)c([N+](=O)[O-])c1	11%	0.89µM*	35µM*	9	7%[10 µM]	21%
Cc1ccc(C2=NN(C(=O)CCC(=O)O)C(c3cn(-c4ccccc4)nc3-c3ccc(C)cc3)C2)cc1 (centres undefined)	5%	-6%	/	/	-15%	-24%
O=C(c1ccc2nc(-c3ccco3)c(-c3ccco3)nc2c1)N1CCN(c2ccccc2)CC1	7%	8.9µM*	?	-12	-5%[0.074 µM]	?
NC(=O)c1c(NC(=S)Nc2ccccc2)sc2c1CCCC2	0%	7.9µM*	/	/	-23%	6%
CC(C)C(=O)N=C1SC2CS(=O)(=O)CC2N1Cc1ccccc1 (centres undefined)	-3%	1%	-5%	25	13%[0.074 µM]	-1%
Oc1ccc(Br)cc1-c1nc2cnccn2c1NC1CCCC1	1%	?	-2%	-5	15%	20µM*
CN(C(=S)NC(=O)CCCOc1ccc(Cl)cc1Cl)c1ccccc1	-14%	18µM*	11µM*	-29	-23%	4%
CCn1c(=O)c2cc(C(=O)N(C)c3ccc(OC)cc3OC)sc2c2ccccc21	6%	-4%	/	/	-4%[10 µM]	3%[9.22 µM]
O=C1CC(c2ccccc2F)C2=C(COC2=O)N1 (centres undefined)	-5%	18µM*	/	/	-17%	18%
C/C(=N\Nc1nc2c(s1)CCCC2)c1ccc(Cl)cc1	0%	28µM*	-14%	?	-15%	-4%
Cn1nc(C(F)(F)F)c(C#N)c1N1CCN(c2ccccc2)CC1	1%	?	-12%	-16	-11%	1.4µM*
CCC(=O)c1c(NC(C)C)cc(C)oc1=O	6%	-7%	/	/	16%	-18%
Cc1ccc(NC(=O)COC(=O)CSC(=S)N2CCOCC2)cc1	9%	-9%	/	/	-9%	-25%
